Experimental data: PubChem BioAssay (NCI)
Compounds without any hit were thinned out: in the full panel of roughly 79,000, 15% have a hit. No stated cut-off is given here; in the data, active means growth inhibition above about 70%; inactive means the rest.

Legend:
[1] = NCI Yeast Anticancer Drug Screen. Data for the rad50 strain (AID 155);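 further: 0% = growth of vehicle-only cultures of the same strain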; details: S. cerevisiae rad50 strain growth inhibition; at 50.0 µM; active compounds read high
How it was run: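 DNA repair mutant yeast, compound exposure, growth read-out; inhibition is taken relative to vehicle.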

[2] = NCI Yeast Anticancer Drug Screen. Data for the mec2-1 strain (AID 157); details: S. cerevisiae mec2-1 strain, at 50.0 µM, active compounds read high
How it was run: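 Yeast mec2-1 mutant treated with compound. Readout: growth inhibition vs vehicle controls.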

[3] = NCI Yeast Anticancer Drug Screen. Data for the sgs1 mgt1 strain (AID 161);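 further: 0% = growth of cultures given vehicle only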; details: S. cerevisiae sgs1 mgt1 strain, at 50.0 µM, active compounds read high
How it was run: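 Read-out: growth inhibition vs vehicle controls. Cells: mutant yeast strain deficient in DNA damage repair.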

[4] = NCI Yeast Anticancer Drug Screen. Data for the cln2 rad14 strain (AID 165);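 further: 0% = growth equal to vehicle treated cultures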; details: S. cerevisiae cln2 rad14 strain, at 50.0 µM, active compounds read high
How it was run: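 cln2 rad14 yeast strain; compound exposure; growth inhibition read vs vehicle controls.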

[5] = NCI Yeast Anticancer Drug Screen. Data for the bub3 strain (AID 167); details: S. cerevisiae bub3 mutant strain, at 50.0 µM, active compounds read high
How it was run: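 In this screen, a yeast mutant lacking normal mitotic checkpoint function is challenged with compound. Relative growth versus vehicle gives the inhibition value.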

[6] = NCI Yeast Anticancer Drug Screen. Data for the mlh1 rad18 strain (AID 175); details: S. cerevisiae mlh1 rad18 strain growth inhibition; at 50.0 µM; active compounds read high
How it was run: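 Yeast w/ defined DNA-repair lesions; compound exposure; growth vs vehicle controls → % inhibition.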

Measured: growth inhibition

Cn1ncc2c(=O)[nH]c(-c3ccccc3)nc21
inactive: [1] -0.75% | [2] -8.35% | [3] -5.9% | [4] 3.55% | [5] -3.05% | [6] -6.3%

Cc1ccc(Nc2nnc(-c3ccc4c(c3)OCO4)o2)c(C)c1
inactive: [1] 22.8% | [2] 1.6% | [3] -4.4% | [4] -2.15% | [5] -4% | [6] 14.8%

CC(C)=CC1C(CO)C1(C)C (configuration not stated)
inactive: [1] -7.8% | [2] -17.2% | [3] 23.8% | [4] -16.6% | [5] -6.25% | [6] -16.9%

c1ccc(-c2cc3cc4c(cc3[nH]2)Oc2ccccc2O4)cc1
inactive: [1] 5.45% | [2] 14.4% | [3] 18.4% | [4] 10.8% | [5] 5.2% | [6] 3.1%

OCCOc1ccc(Cl)cc1Cl
inactive: [1] -6% | [2] -32% | [3] -18.2% | [4] -2.85% | [5] -0.8% | [6] 9.05%

O=C(Nc1ccc(Cl)cc1[N+](=O)[O-])N1CCN(c2ccccc2)CC1
inactive: [1] -8.35% | [2] 21.9% | [3] 29.4% | [4] -10.3% | [5] 44.3% | [6] 28.1%

C[C@H](C(=O)C12CC3CC(CC(C3)C1)C2)[C@H](O)c1ccccc1
inactive: [1] 5.85% | [2] 4.7% | [3] -10.8% | [4] 17% | [5] -11.5% | [6] -18.2%

O=C1CC2COc3ccc(OCCN4CCCC4)cc3C2=NN1c1ccccc1 (configuration not stated)
inactive: [1] -4.75% | [2] 16.9% | [3] -22.7% | [4] -18.9% | [5] 2.15% | [6] 1.1%

Cc1cc(C)n2ncc(Br)c2n1
inactive: [1] 26.2% | [2] 13.1% | [3] 14.2% | [4] -35% | [5] 12.9% | [6] 8.15%

COC1=CC(=C(C#N)C(=Nc2ccccc2)SC)C=C(OC)C1=O
inactive: [1] 34.1% | [2] 19.1% | [3] 48.9% | [4] 15.3% | [5] 20.6% | [6] 43.6%

CCOC(=O)N1C2c3ccccc3C3C(C21)N3C(=O)OCC (configuration not stated)
inactive: [1] -0.3% | [2] -12.3% | [3] 0.3% | [4] 1.95% | [5] 3.9% | [6] -11.4%

Cc1ccccc1OCC1COCN(C(C)(C)CO)CO1 (configuration not stated)
inactive: [1] -11.1% | [2] -4.5% | [3] -5.5% | [4] 7.9% | [5] -13.9% | [6] 16.8%

N#Cc1nc(NC(=O)c2ccccc2C(=O)O)c(C#N)[nH]1
inactive: [1] 1.5% | [2] 14.1% | [3] -20.8% | [4] 4.95% | [5] -8.85% | [6] -29.3%

O=[N+]([O-])c1ccc(C2=NOC3COC4C=CC=CC4OCC23)cc1 (configuration not stated)
inactive: [1] -3.4% | [2] -29.7% | [3] 11.1% | [4] -2.55% | [5] 5.95% | [6] -7.5%

O=C1CC(=O)c2cccc3cccc1c23
inactive: [1] 42.8% | [2] 22.7% | [3] 44.4% | [4] 7.35% | [5] 47.9% | [6] 27.1%

CS(=O)(=O)OC1COCC1OS(C)(=O)=O (configuration not stated)
inactive: [1] 8% | [2] 6.15% | [3] 9.05% | [4] -0.8% | [5] -5.3% | [6] -6.1%

C1=C(c2ccccc2)c2ccccc2/C1=N/Nc1ccccc1
inactive: [1] 6.4% | [2] 6.15% | [3] 8.1% | [4] 2.3% | [5] 0.6% | [6] 5%

Nc1ccc2ccc3ccc(N)nc3c2n1
inactive: [1] 36% | [2] 38% | [3] 40.7% | [4] -1.8% | [5] 44.1% | [6] 17.1%

Cc1ccc(C)c(NC(=O)C(=O)C2C(=O)N(c3ccccc3)N=C2N)c1 (configuration not stated)
inactive: [1] -38.5% | [2] -29.4% | [3] -1.25% | [4] 1.9% | [5] -26.4% | [6] -14%

CC1CN(Cc2ccccc2)C(=O)C1=O (configuration not stated)
inactive: [1] -20.4% | [2] 17.1% | [3] -21.3% | [4] -12.7% | [5] -9.8% | [6] -11.9%

N#CC(c1ccccc1)C(C#N)c1ccc(Cl)cc1 (configuration not stated)
inactive: [1] 5.75% | [2] 16.2% | [3] -1.35% | [4] -98.5% | [5] 22.4% | [6] 3.8%

CC(=O)NCCCCCC(=O)N(C)C
inactive: [1] -32.6% | [2] -8.45% | [3] -16.8% | [4] -17.6% | [5] -3.3% | [6] -5.35%

CCOC(=O)C1=NN(c2ccccc2)C(=O)/C1=C\N1CC(=O)NC1=S
inactive: [1] -19.4% | [2] -14.2% | [3] -31.5% | [4] -10.2% | [5] 9.85% | [6] -32.1%

O=C1C[C@@H]2[C@@H](CCC23CCCC3)N1
inactive: [1] 17.8% | [2] 12.9% | [3] -9.75% | [4] 20.4% | [5] 15.2% | [6] 20.6%

[O-]/[N+](=C\c1cccc(O)c1)c1ccccc1
inactive: [1] -1.75% | [2] 16.4% | [3] 11.8% | [4] -21.2% | [5] -5.5% | [6] 15%

C=CCNC(=S)Nc1ccccc1
inactive: [1] -1.8% | [2] -9.95% | [3] 4.25% | [4] -5.1% | [5] -18.9% | [6] -11.9%

COc1nc2c(c(O)c(C)c(=O)n2OC2OCC(OC(C)=O)C(OC(C)=O)C2OC(C)=O)c(=O)n1C (configuration not stated)
inactive: [1] -0.15% | [2] -19.4% | [3] -30.6% | [4] -1.85% | [5] -10.3% | [6] -20.8%

COc1c(Cl)c(Cl)c([N+](=O)[O-])c(Cl)c1Cl
inactive: [1] 40.4% | [2] 30.1% | [3] 35.5% | [4] 7.65% | [5] 37.9% | [6] 33.2%

COc1ccc(C(=O)CC(=O)CCC(=O)Nc2cc(C)ccc2C)cc1
inactive: [1] -6.55% | [2] 5.2% | [3] 18.2% | [4] -7.75% | [5] 5.25% | [6] 25.1%

Cc1cccc(CC(O)c2ccc(C=O)cc2)n1 (configuration not stated)
inactive: [1] 20.6% | [2] 14.7% | [3] 6.75% | [4] 5.65% | [5] 14.4% | [6] 37.5%

CCCC1CCCC1C (configuration not stated)
inactive: [1] 4.3% | [2] 4.25% | [3] 8.45% | [4] 5.4% | [5] 17.4% | [6] -1.85%

Nc1nc2cc(COc3ccc(C(=O)O)cc3)ccc2nc1-c1ccccc1
inactive: [1] -28.6% | [2] -17.9% | [3] -13.8% | [4] -2.9% | [5] -26.2% | [6] -15.1%

O=C(NCCN1CCCCC1)C(O)(C1CCCCC1)C1CCCCC1
inactive: [1] -6.85% | [2] 7.65% | [3] 12.2% | [4] 19.2% | [5] 9.75% | [6] 3.9%

O=C(Nc1ccc(S(=O)(=O)N2CCCCC2)cc1)OC1CCCC1
inactive: [1] 3.85% | [2] 14.7% | [3] 1.15% | [4] 18.9% | [5] 14.8% | [6] -12.6%

S=c1sc2ccccc2n1CN1CCCC1
inactive: [1] 6.1% | [2] 0.05% | [3] 29.9% | [4] 11.9% | [5] 8.3% | [6] -6.65%

CSc1cc(C)n2nnnc2n1
inactive: [1] 1.25% | [2] -11.9% | [3] -3.2% | [4] -27.2% | [5] -3.75% | [6] -0.3%

CCOc1ccccc1/C=C(/C#N)C(N)=O
inactive: [1] 10.8% | [2] -0.5% | [3] -26.6% | [4] -29.9% | [5] -50.4% | [6] -1.3%
